In the supplement of paper PMC6555819:

Key:
Test in all cases: PBM binding z-score (relative to random genomic background probes); higher = stronger binding; sequences stand for … in GC…GCGATTGACAGCGTAGAATGAAGG
[1] = test system: FXR:RXRa (NR concentration 270 nM, RXRa partner concentration 90 nM)
Method in brief: (§1)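 Binding buffer was PBS pH 7.4 with 2% milk, 0.02% Triton X-100, 1 mM DTT, 0.2 mg/mL BSA and 0.4 mg/ml salmon testes DNA. In it, ligand-free nuclear receptor dimers were incubated 1 h on custom Agilent 4×180K protein-binding microarrays carrying double-stranded probes. Antibodies against each partner (one per run) detected binding, and z-scores were calculated against random background probes after regression normalization of scanned fluorescence.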

[2] = test system: LXRa:RXRa (NR concentration 270 nM, RXRa partner concentration 90 nM)
Method in brief: as §1

[3] = test system: LXRa homodimer (NR concentration 270 nM)
Method in brief: as §1

[4] = test system: LXRb:RXRa (NR concentration 270 nM, RXRa partner concentration 90 nM)
Method in brief: as §1

[5] = test system: LXRb homodimer (NR concentration 270 nM)
Method in brief: as §1

[6] = test system: PPARa:RXRa (NR concentration 270 nM, RXRa partner concentration 90 nM)
Method in brief: as §1

[7] = test system: PPARg:RXRa (NR concentration 180 nM, RXRa partner concentration 90 nM)
Method in brief: as §1

[8] = test system: PPARg:RXRa 270nM:90nM, anti-RXR (NR concentration 270 nM, RXRa partner concentration 90 nM)
Method in brief: as §1

[9] = test system: PPARg:RXRa 30nM:10nM, anti-RXR (NR concentration 30 nM, RXRa partner concentration 10 nM)
Method in brief: as §1

[10] = test system: PPARg:RXRa 90nM:30nM, anti-RXR (NR concentration 90 nM, RXRa partner concentration 30 nM)
Method in brief: as §1

Row | Sequence | PBM binding z-score [1] | PBM binding z-score [2] | PBM binding z-score [3] | PBM binding z-score [4] | PBM binding z-score [5] | PBM binding z-score [6] | PBM binding z-score [7] | PBM binding z-score [8] | PBM binding z-score [9] | PBM binding z-score [10]
1 | TCTCGGAGGACACCAAGGTCAGAGCTTTCCAGAG | 1.66 | 1.05 | 0.191 | 1.09 | -0.834 | 1.86 | 0.127 | 1.65 | 2.01 | 1.76
2 | GCTAGTTGGTCAGTAAAAGGTCACACCCCGGTCG | 2.85 | 4.02 | 4.42 | 3.74 | 0.781 | 4.19 | 2.69 | 4.11 | 2.14 | 3.78
3 | TTACCAAGGGGAGCTGAGGTCGTTGATCCAACTC | 1.8 | 0.173 | -0.107 | 0.623 | -0.398 | 0.818 | -0.207 | 0.37 | 0.187 | -0.00393
4 | TCGAGTAGGTTAGTCGTGGCATTCAGCCAACATA | -0.318 | -0.31 | -0.35 | -0.47 | -1.11 | 0.293 | -0.232 | 0.763 | 1.36 | 0.958
5 | CTTCCAAGGTCAAGGTCAGTGAAAGAGACTCGAA | 7.44 | 6.06 | 1.86 | 4.85 | 1.61 | 6.31 | 6.43 | 6.37 | 3.11 | 5.13
6 | TGAATGAGGTTATAAGATCAGCGAACGTTGCAAA | 1.21 | 1.34 | -0.415 | 0.765 | -0.436 | 2.88 | 1.18 | 1.89 | 0.811 | 1.34
7 | AGAATGAGGTTAAGATCAGTGAAACAGAATACAT | 2.32 | 3.08 | 0.0147 | 1.91 | -0.196 | 3.6 | 2.38 | 2.25 | 1.23 | 1.78
8 | TCGAGTAGGTTACCGATGGGGCATTCAGCTTTCT | 0.211 | 0.803 | -0.358 | 0.678 | -0.864 | 1.29 | 0.217 | 1.3 | 1.26 | 1.3
9 | TAGCCTAGGTCATGCGGGCCAGTATCGTGTCGGC | 3.99 | 3.03 | 0.667 | 1.41 | -0.226 | 3.06 | 1.67 | 2.29 | 0.00483 | 1.36
10 | CCTAGTAGGTCAGGAGGTCACACACCGGATATGA | 5.48 | 4.97 | 2.62 | 4.41 | 0.811 | 5.81 | 9.01 | 7.34 | 6.14 | 7.5
11 | CATACGGGGTCAGCTAGGCCAGAGTAGGGACGGC | 7.18 | 5.6 | 0.0211 | 4.81 | 1.12 | 6.17 | 7.29 | 6.63 | 3.71 | 5.39
12 | CAAACTAGGTCACGAAAGGTCAAGGTCGAATGAC | 7.28 | 7.82 | 6.86 | 6.75 | 1.7 | 6.43 | 10.6 | 8.38 | 7.12 | 8.5
13 | AGAACGAGGGCACGCTGCGTTGATAGCAGAGTAG | 0.623 | 0.419 | -0.7 | -0.144 | -0.905 | 1.75 | 1.89 | 1.74 | 0.373 | 1
14 | CGAACTGGGTCAGAACAGGACAGTGAAGGATGAT | 0.455 | 0.381 | -0.423 | 0.0427 | -0.721 | 2.66 | 4.95 | 3.9 | 1.63 | 3.42
15 | AATACAGGGTCATCGTAGACCAGAGTACGCACAG | 7.48 | 5.86 | 2.19 | 4.4 | 1.2 | 5.84 | 6.79 | 6.17 | 2.73 | 4.84
16 | CCGACTGGGGCAATGGTTACCATACTCAGTACGA | -0.281 | -0.63 | -0.543 | -0.411 | -1.1 | 0.901 | 2.88 | 3.63 | 1.72 | 3.63
17 | TGTCAAACTTCAAAGGTAACGTAAGTATCCACAC | 0.417 | 0.363 | -0.174 | 0.695 | 0.266 | 0.877 | 0.587 | 0.784 | 0.906 | 0.841
18 | TCGAGTAGGTTATCAATGGGGCATTCAGCTTTCT | 0.264 | 1.14 | -0.501 | 1.05 | -0.428 | 0.979 | -0.105 | 0.76 | 1.03 | 0.852
19 | ATCTCTAGGTAAGAAGTTCAGTGAAAGAGAGGAC | 0.325 | 0.566 | 0.243 | 0.366 | 0.539 | 0.924 | 1 | 2.09 | 0.954 | 1.86
20 | ATCTCTAGGTAAAGATAGTTCAGGGAATGCAAAT | 0.392 | 3.65 | 0.565 | 0.755 | 0.535 | 1.06 | 0.543 | 0.544 | 0.404 | 0.317
21 | CGTCCAAGGTCAAGGTCCGTGAAAGAGACTCGAA | 7.33 | 5.22 | 0.155 | 3.84 | 0.0848 | 5.79 | 5.02 | 5.3 | 1.9 | 3.92
22 | CCTACAGGGCCACGAAAGGTCATTGATTCAGTGA | 4.09 | 5.83 | 4.74 | 4.54 | 0.292 | 4.51 | 1.86 | 3.15 | 0.825 | 2.22
23 | CCGACTGGGGGAAAGGTTACCATACTCAGTACGA | 1.81 | 2.38 | 0.42 | 3.4 | 3.72 | 5.42 | 9.9 | 9.24 | 8.87 | 9.88
